# Results: PubChem BioAssay (NCATS)
# Where “and” joins values, the source holds several entries; their conditions need not be identical. Equal values may be shown once. Records with an inconclusive call do not appear. Where a call stands in place of a potency, no number is given. More than one record can exist for a structure, and the calls need not agree. Calls of active or inactive are those of the source. The call rests on the fitted dose curve; in most records, active means well fitted inhibition curve with a large enough effect; inconclusive means small, poorly fitted or top-dose-only effect; inactive means flat fitted curve, though single readings scatter. Non-standard residues stand in square brackets, D forms with d. Residues, ends and D or L forms follow the SMILES beside them. *: point of attachment. Sta = CC(C)C[C@H](N)[C@@H](O)CC(=O)O; Isovaleryl = CC(C)CC(=O)*
# Target: Phospholipid hydroperoxide glutathione peroxidase GPX4 (Homo sapiens) (UniProt P36969)
# Assay: Primary qHTS Assay for Inhibitors of Recombinant Selenoprotein Glutathione Peroxidase 4 (GPX4) (AID 1845192); further: nearly all actives have a fitted effect of over 65% in size
# Conditions: recombinant GPX4, GR-coupled NADPH fluorescence, 15 min; series mostly up to 50 µM
# Text: Assay Provider: Elias S.J. Arner MD PhD.
# Department of Medical Biochemistry and Biophysics
# Karolinska Institutet, Solna, Stockholm, Sweden
# Selenoprotein glutathione peroxidases (GPX), like the ubiquitously expressed GPX1 and the ferroptosis modulator GPX4, enact their antioxidant activities by reducing hydroperoxides using glutathione. […] GPX1 and GPX4 inhibitors have thus shown promise as anti-cancer agents. Existing inhibitors are often promiscuous, or modulate GPX activity only indirectly, so novel direct inhibitors identified through screening against GPX1 and GPX4 could be valuable. Here, we developed optimized glutathione reductase (GR)-coupled GPX assays for the biochemical high-throughput screen (HTS) of almost 12,000 compounds with known mechanisms of action. Initial hits were triaged using a GR counter-screen, assessed for isoform specificity using a separate GPX2 assay, and were assessed for general selenocysteine-targeting activity using a thioredoxin reductase (TXNRD1) assay. With this suite of assays, we identified novel GPX1/GPX2- and GPX4-specific inhibitors and can here present a validated pipeline for future discovery research for selenoprotein-targeting agents.
# SEQUENCE No. (e.g., 1, 2, 3, etc.); […] (e.g., Cells, Incubation, Reagent, etc.); VALUE; DESCRIPTION.
# 1; Reagent 1; 3 uL; 333.33 nM GPx4 enzyme or no enzyme control in 1536-well, black, solid Greiner assay plate.
# 2; Compound; 25 nL; Kalypsis pin tool (Wako USA) equipped with a 1536-well pin head.
# 3; Incubation; 30 min; room temperature.
# 4; Reagent 2; 1 uL; 500 nM GR, 5 mM GSH, 2.5 mM NADPH solution
# 5; Reagent 3; 1 uL; 2.5 mM CHP in 50% EtOH.
# 6; Detection; Fluorescence; ViewLux microplate reader, excitation 340 nm and emission 450 nm.
# 7; Incubation; 15 min; room temperature.
# 8; Detection; Fluorescence; ViewLux microplate reader, excitation 340 nm and emission 450 nm.
# NOTES (numbers refer to Sequence numbers above)
# 1. 3 µL of 333.33 nM GPX4 and 0.016% BSA in assay buffer (50 mM Tris-HCl, 2 mM EDTA (pH 7.5), 150 mM NaCl) was added to columns 3-48 of 1536-well plates using a BioRAPTR Flying Reagent Dispenser (Let's Go Robotics (LGR), Carlsbad, CA). A no-enzyme control (0.01% BSA in TES assay buffer) was added to columns 1-2.
# 2. 25 nL, library and DMSO controls were added to each well with a pin tool (Kalypsys).
# 3. The assay plates were incubated for 30 minutes at room temperature.
# 4. 1 µL of master mix (500 nM glutathione reductase (GR), 5 mM reduced glutathione (GSH), 2.5 mM NADPH in assay buffer) was added.
# 5. 1 µL of cumene hydroperoxide (CHP) ([2.5 mM] in 50% EtOH) was then added within 5 minutes to initiate the reaction. Final concentrations were: 200 nM GPX4, 1 mM GSH, 0.5 mM CHP, 0.5 mM NADPH, 100 nM GR, 0.01% BSA.
# 6. Initial fluorescence readout (t=0) at 340/450 nm was measured using a ViewLux multimodal detector (PerkinElmer, Waltham, MA).
# 8. Endpoint fluorescence readout (t=15) at 340/450 nm was measured 15 min after room temperature incubation.
# Potency means the concentration at half of the fitted maximal effect.
# Sequence of Phospholipid hydroperoxide glutathione peroxidase GPX4 (Homo sapiens) (P36969 whole entry, looked up): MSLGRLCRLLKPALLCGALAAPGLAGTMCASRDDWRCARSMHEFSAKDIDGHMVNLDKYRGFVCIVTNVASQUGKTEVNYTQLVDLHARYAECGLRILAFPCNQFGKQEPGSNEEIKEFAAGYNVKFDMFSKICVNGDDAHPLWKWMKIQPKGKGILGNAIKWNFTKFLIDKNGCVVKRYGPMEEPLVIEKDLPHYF
Compound,Potency,"activity change, negative = inhibition"
NNc1nncc2ccccc12,inactive,–
Oc1ccc(-c2nc(-c3ccc(F)cc3)c(-c3ccncc3)[nH]2)cc1,inactive,–
NCCCCNCCCN,inactive,–
O=c1cc(N2CCOCC2)oc2c(-c3ccccc3)cccc12,inactive,–
CC1(C)C(=O)N(CCN2CCC(C(=O)c3ccc(F)cc3)CC2)c2ccccc21,inactive,–
Clc1ccc(C(Cn2ccnc2)OCc2c(Cl)cccc2Cl)c(Cl)c1 (stereo not given),inactive,–
CC(=O)NC[C@H]1CN(c2ccc(N3CCOCC3)c(F)c2)C(=O)O1,inactive,–
CC(C)c1ccc2c(c1)c(SC(C)(C)C)c(CC(C)(C)C(=O)O)n2Cc1ccc(Cl)cc1,inactive,–
Cc1cc2cc3c(C)cc(=O)oc3c(C)c2o1,inactive,–
COC(=O)C1=C(C)NC(C)=C(C(=O)OC(C)C)C1c1cccc2nonc12 (stereo not given),inactive,–
CC(C)CC(=O)N[C@H](C(=O)N[C@H](C(=O)N[C@@H](CC(C)C)[C@@H](O)CC(=O)N[C@@H](C)C(=O)N[C@@H](CC(C)C)[C@@H](O)CC(=O)O)C(C)C)C(C)C (Isovaleryl-VV[Sta]A[Sta]-OH),inactive,–
O=C(O)c1cn(-c2ccc(F)cc2)c2cc(N3CCNCC3)c(F)cc2c1=O,inactive,–
CN1C(C(=O)Nc2ccccn2)=C(O)c2sccc2S1(=O)=O,inactive,–
O=C(CCc1ccc(O)cc1)c1c(O)cc(O)cc1O,inactive,–
Cc1nc2n(c(=O)c1CCN1CCC(c3noc4cc(F)ccc34)CC1)CCCC2,inactive,–
CC(C)[C@H](N)C(=O)OCCOCn1cnc2c(=O)[nH]c(N)nc21,inactive,–
Cc1ccc(C)c(OCCCC(C)(C)C(=O)O)c1,inactive,–
Nc1cccc2c1CN(C1CCC(=O)NC1=O)C2=O (stereo not given),inactive,–
NC(=O)Cc1cccc(C(=O)c2ccccc2)c1N,inactive,–
CCC(C)(Oc1ccc(C2(c3ccc(OC(C)(CC)C(=O)O)cc3)CCCCC2)cc1)C(=O)O (stereo not given),inactive,–

Compound,Potency,"activity change, negative = inhibition"
CC1(C)CCC(C)(C)c2cc(NC(=O)c3ccc(C(=O)O)cc3)ccc21,10 µM (active),–
Cn1c(NCCN(CCO)CCCc2ccc([N+](=O)[O-])cc2)cc(=O)n(C)c1=O,inactive,–
CCOC(=O)C1=C[C@@H](OC(CC)CC)[C@H](NC(C)=O)[C@@H](N)C1,inactive,–
COc1ccc(C2(C#N)CCC(C(=O)O)CC2)cc1OC1CCCC1 (stereo not given),inactive,–
Cc1nccn1CC1CCc2c(c3ccccc3n2C)C1=O (stereo not given),inactive,–
Clc1ccc(C(Cn2ccnc2)OCc2ccsc2Cl)c(Cl)c1 (stereo not given),inactive,–
COc1cc2nc(N3CCN(C(=O)C4CCCO4)CC3)nc(N)c2cc1OC (stereo not given),inactive,–
Nc1nc(N)c(N=O)c(OCC2CCCCC2)n1,inactive,–
CC1(C)NC(=O)N(c2ccc([N+](=O)[O-])c(C(F)(F)F)c2)C1=O,inactive,–
O=c1c(O)c(-c2ccc(O)cc2O)oc2cc(O)cc(O)c12,inactive and 10.1 µM (active),–
Cc1cc(O)c2c(c1)C(=O)c1cc(O)cc(O)c1C2=O,inactive,–
CCN(CCO)CCCC(C)Nc1ccnc2cc(Cl)ccc12 (stereo not given),–,-25.1% [at 4.52 µM] (inactive) and 2.25% [at 4.52 µM] (inactive)
CCN(CC)C(=S)SSC(=S)N(CC)CC,inactive,–
Cc1cccc(C#Cc2ccccc2)n1,inactive,–
N=C(N)c1ccc2cc(OC(=O)c3ccc(N=C(N)N)cc3)ccc2c1,inactive,–
CN(c1nccc(=O)[nH]1)C1CCN(c2nc3ccccc3n2Cc2ccc(F)cc2)CC1,inactive,–
COc1cc(C(C)=O)ccc1OCCCN1CCC(c2noc3cc(F)ccc23)CC1,inactive,–
CC(C)[N+]1(C)[C@@H]2CC[C@H]1CC(OC(=O)C(CO)c1ccccc1)C2 (stereo not given in full),inactive,–
CC(=O)Nc1ccc(O)cc1,inactive,–
CCCS(=O)c1ccc2nc(NC(=O)OC)[nH]c2c1 (stereo not given),inactive,–
